# Data published in the supplement of paper PMC8728848.
# Shown is part of a subset that was picked to be rich in the strongest signals.
# B1: mCC1-Hexahis-Precomplexed (Mus musculus), P31809 (protein)
# chain: MELASAHLHKGQVPWGGLLLTASLLASWSPATTAEVTIEAVPPQVAEDNNVLLLVHNLPLALGAFAWYKGNTTAIDKEIARFVPNSNMNFTGQAYSGREIIYSNGSLLFQMITMKDMGVYTLDMTDENYRRTQATVRFHVHPILLKPNITSNNSNPVEGDDSVSLTCDSYTDPDNINYLWSRNGESLSEGDRLKLSEGNRTLTLLNVTRNDTGPYVCETRNPVSVNRSDPFSLNIIYGPDTPIISPSDIYLHPGSNLNLSCHAASNPPAQYFWLINEKPHASSQELFIPNITTNNSGTYTCFVNNSVTGLSRTTVKNITVLEPVTQPFLQVTNTTVKELDSVTLTCLSNDIGANIQWLFNSQSLQLTERMTLSQNNSILRIDPIKREDAGEYQCEISNPVSVRRSNSIKLDIIFDPTQGGLSDGHHHHHH
# Columns and labels:
# Assay in all cases: glycan array binding signal (z-score within array); higher = stronger binding
# Conditions in all cases: glycan notation: IUPAC condensed, linker removed
# [1] = molecular target: Fuc(a1-2)Gal(b1-4)GlcNAc(b1-3)[Fuc(a1-3)[Gal(b1-4)]GlcNAc(b1-6)]Gal(b1-4)Glc
# Procedure, shortened: (§1)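 From the Consortium for Functional Glycomics database, 3228 arrays were curated, keeping only those whose protein sequence was available. Binding is given as a within-array Z-score averaged across arrays sharing a protein sequence and across linkers. Negative Z-scores can be read as non-binding.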
# [2] = molecular target: Fuc(a1-2)Gal(b1-4)[Fuc(a1-3)]GlcNAc(b1-3)Gal(b1-4)[Fuc(a1-3)]GlcNAc(b1-3)Gal(b1-4)[Fuc(a1-3)]GlcNAc
# Procedure, shortened: as §1
# [3] = molecular target: Fuc(a1-2)[Gal(a1-3)]Gal(b1-3)GlcNAc(b1-6)GalNAc
# Procedure, shortened: as §1
# [4] = molecular target: Fuc(a1-2)[GalNAc(a1-3)]Gal(b1-4)[Fuc(a1-3)]GlcNAc
# Procedure, shortened: as §1
# [5] = molecular target: Fuc(a1-3)[Gal(b1-4)]GlcNAc(b1-6)GalNAc
# Procedure, shortened: as §1
# [6] = molecular target: Fuc(a1-3)[GalNAc(b1-4)]GlcNAc6S
# Procedure, shortened: as §1
# [7] = molecular target: Gal(a1-3)Gal(b1-3)GlcNAc(b1-2)Man(a1-3)[Gal(a1-3)Gal(b1-3)GlcNAc(b1-2)Man(a1-6)]Man(b1-4)GlcNAc(b1-4)GlcNAc
# Procedure, shortened: as §1
# Gal(a1-4)Gal(b1-4)GlcNAc = molecular target: Gal(a1-4)Gal(b1-4)GlcNAc
# Procedure, shortened: as §1
# [8] = molecular target: Gal(b1-3)GalNAc(a1-3)[Fuc(a1-2)]Gal(b1-4)GlcNAc
# Procedure, shortened: as §1
# [9] = molecular target: Gal(b1-3)GlcNAc(b1-2)[Gal(b1-3)GlcNAc(b1-6)]Man(a1-6)[Gal(b1-3)GlcNAc(b1-2)Man(a1-3)]Man(b1-4)GlcNAc(b1-4)GlcNAc
# Procedure, shortened: as §1
# [10] = molecular target: Gal(b1-3)[Fuc(a1-4)]GlcNAc(b1-3)Gal(b1-4)[Fuc(a1-3)]GlcNAc
# Procedure, shortened: as §1
# [11] = molecular target: Gal(b1-4)GlcNAc(b1-2)[Gal(b1-4)GlcNAc(b1-4)]Man(a1-3)[Gal(b1-4)GlcNAc(b1-2)[Gal(b1-4)GlcNAc(b1-6)]Man(a1-6)]Man(b1-4)GlcNAc(b1-4)GlcNAc
# Procedure, shortened: as §1
# [12] = molecular target: Gal(b1-4)GlcNAc(b1-3)Gal(b1-3)GalNAc
# Procedure, shortened: as §1
# [13] = molecular target: Gal(b1-4)GlcNAc(b1-3)Gal(b1-4)GlcNAc(b1-2)Man(a1-3)[Gal(b1-4)GlcNAc(b1-3)Gal(b1-4)GlcNAc(b1-2)Man(a1-6)]Man(b1-4)GlcNAc(b1-4)GlcNAc
# Procedure, shortened: as §1
# [14] = molecular target: Gal(b1-4)GlcNAc(b1-3)Gal(b1-4)GlcNAc(b1-3)Gal(b1-4)GlcNAc(b1-2)Man(a1-3)[Gal(b1-4)GlcNAc(b1-3)Gal(b1-4)GlcNAc(b1-3)Gal(b1-4)GlcNAc(b1-2)Man(a1-6)]Man(b1-4)GlcNAc(b1-4)GlcNAc
# Procedure, shortened: as §1
# [15] = molecular target: Gal(b1-4)GlcNAc(b1-3)Gal(b1-4)GlcNAc(b1-3)GalNAc
# Procedure, shortened: as §1
# [16] = molecular target: Gal(b1-4)GlcNAc(b1-3)Gal(b1-4)GlcNAc(b1-3)[Gal(b1-4)GlcNAc(b1-3)Gal(b1-4)GlcNAc(b1-6)]GalNAc
# Procedure, shortened: as §1
# [17] = molecular target: Gal(b1-4)GlcNAc(b1-3)Gal(b1-4)GlcNAc(b1-6)[Gal(b1-3)]GalNAc
# Procedure, shortened: as §1
# Gal3S(b1-4)Glc = molecular target: Gal3S(b1-4)Glc
# Procedure, shortened: as §1
# [18] = molecular target: Gal3S(b1-4)[Fuc(a1-3)]Glc6S
# Procedure, shortened: as §1
# GalNAc(b1-4)GlcNAc6S = molecular target: GalNAc(b1-4)GlcNAc6S
# Procedure, shortened: as §1
# GalNAc3S(b1-4)GlcNAc3S = molecular target: GalNAc3S(b1-4)GlcNAc3S
# Procedure, shortened: as §1
# GlcA(b1-6)Gal = molecular target: GlcA(b1-6)Gal
# Procedure, shortened: as §1
# [19] = molecular target: GlcA3S(b1-3)Gal(b1-4)GlcNAc(b1-3)Gal(b1-4)Glc
# Procedure, shortened: as §1
# GlcNAc(b1-3)Gal(b1-4)Glc = molecular target: GlcNAc(b1-3)Gal(b1-4)Glc
# Procedure, shortened: as §1
# [20] = molecular target: GlcNAc(b1-3)Gal(b1-4)GlcNAc
# Procedure, shortened: as §1
# [21] = molecular target: GlcNAc(b1-3)Gal(b1-4)GlcNAc(b1-2)Man(a1-3)[GlcNAc(b1-3)Gal(b1-4)GlcNAc(b1-2)Man(a1-6)]Man(b1-4)GlcNAc(b1-4)GlcNAc
# Procedure, shortened: as §1
# [22] = molecular target: Kdn(a2-3)Gal(b1-4)[Fuc(a1-3)]GlcNAc
# Procedure, shortened: as §1
# Man(a1-2)Man(a1-3)Man = molecular target: Man(a1-2)Man(a1-3)Man
# Procedure, shortened: as §1
# [23] = molecular target: Man(a1-3)[Man(a1-6)]Man(a1-6)[Man(a1-2)Man(a1-3)]Man(b1-4)GlcNAc(b1-4)GlcNAc
# Procedure, shortened: as §1
# [24] = molecular target: Man(a1-3)[Man(a1-6)]Man(a1-6)[Man(a1-3)]Man(b1-4)GlcNAc(b1-4)GlcNAc
# Procedure, shortened: as §1
# [25] = molecular target: Neu5Ac(a2-3)Gal(b1-4)GlcNAc(b1-2)[Neu5Ac(a2-3)Gal(b1-4)GlcNAc(b1-6)]Man(a1-6)[Neu5Ac(a2-3)Gal(b1-4)GlcNAc(b1-2)Man(a1-3)][GlcNAc(b1-4)]Man(b1-4)GlcNAc(b1-4)GlcNAc
# Procedure, shortened: as §1
# [26] = molecular target: Neu5Ac(a2-3)Gal(b1-4)GlcNAc(b1-3)Gal(b1-4)GlcNAc(b1-2)Man(a1-3)[Neu5Ac(a2-3)Gal(b1-4)GlcNAc(b1-3)Gal(b1-4)GlcNAc(b1-2)Man(a1-6)]Man(b1-4)GlcNAc(b1-4)GlcNAc
# Procedure, shortened: as §1
# [27] = molecular target: Neu5Ac(a2-3)Gal(b1-4)GlcNAc(b1-3)Gal(b1-4)GlcNAc(b1-3)Gal(b1-4)GlcNAc(b1-2)Man(a1-3)[Neu5Ac(a2-3)Gal(b1-4)GlcNAc(b1-3)Gal(b1-4)GlcNAc(b1-3)Gal(b1-4)GlcNAc(b1-2)Man(a1-6)]GalNAc
# Procedure, shortened: as §1
# [28] = molecular target: Neu5Ac(a2-3)Gal(b1-4)GlcNAc(b1-3)Gal(b1-4)GlcNAc(b1-3)GalNAc
# Procedure, shortened: as §1
# [29] = molecular target: Neu5Ac(a2-3)[GalNAc(b1-4)]Gal(b1-4)GlcNAc(b1-3)GalNAc
# Procedure, shortened: as §1
# [30] = molecular target: Neu5Ac(a2-6)Gal(b1-4)GlcNAc(b1-3)Gal(b1-4)GlcNAc(b1-3)Gal(b1-4)GlcNAc(b1-2)Man(a1-3)[Neu5Ac(a2-6)Gal(b1-4)GlcNAc(b1-3)Gal(b1-4)GlcNAc(b1-3)Gal(b1-4)GlcNAc(b1-2)Man(a1-6)]GalNAc
# Procedure, shortened: as §1
# [31] = molecular target: Neu5Ac(a2-6)Gal(b1-4)GlcNAc(b1-3)Gal(b1-4)GlcNAc(b1-3)[Neu5Ac(a2-6)Gal(b1-4)GlcNAc(b1-3)Gal(b1-4)GlcNAc(b1-6)]GalNAc
# Procedure, shortened: as §1
# [32] = molecular target: Neu5Ac(a2-6)Gal(b1-4)GlcNAc(b1-3)Gal(b1-4)[Fuc(a1-3)]GlcNAc(b1-3)Gal(b1-4)[Fuc(a1-3)]GlcNAc
# Procedure, shortened: as §1
# Neu5Ac(a2-6)GalNAc = molecular target: Neu5Ac(a2-6)GalNAc
# Procedure, shortened: as §1
binder,measurement,setting,value
B1,glycan array binding signal (z-score),[1],-0.163
same,glycan array binding signal (z-score),[2],-0.097
same,glycan array binding signal (z-score),[3],-0.18
same,glycan array binding signal (z-score),[4],0.277
same,glycan array binding signal (z-score),[5],-0.024
same,glycan array binding signal (z-score),[6],-0.231
same,glycan array binding signal (z-score),[7],-0.189
same,glycan array binding signal (z-score),Gal(a1-4)Gal(b1-4)GlcNAc,-0.227
same,glycan array binding signal (z-score),[8],-0.191
same,glycan array binding signal (z-score),[9],-0.273
same,glycan array binding signal (z-score),[10],-0.217
same,glycan array binding signal (z-score),[11],-0.217
same,glycan array binding signal (z-score),[12],-0.158
same,glycan array binding signal (z-score),[13],3.85
same,glycan array binding signal (z-score),[14],4.96
same,glycan array binding signal (z-score),[15],6.28
same,glycan array binding signal (z-score),[16],4.46
same,glycan array binding signal (z-score),[17],5.01
same,glycan array binding signal (z-score),Gal3S(b1-4)Glc,-0.25
same,glycan array binding signal (z-score),[18],-0.049
same,glycan array binding signal (z-score),GalNAc(b1-4)GlcNAc6S,-0.282
same,glycan array binding signal (z-score),GalNAc3S(b1-4)GlcNAc3S,-0.065
same,glycan array binding signal (z-score),GlcA(b1-6)Gal,-0.12
same,glycan array binding signal (z-score),[19],-0.235
same,glycan array binding signal (z-score),GlcNAc(b1-3)Gal(b1-4)Glc,-0.227
same,glycan array binding signal (z-score),[20],-0.246
same,glycan array binding signal (z-score),[21],-0.184
same,glycan array binding signal (z-score),[22],-0.169
same,glycan array binding signal (z-score),Man(a1-2)Man(a1-3)Man,-0.152
same,glycan array binding signal (z-score),[23],4.18
same,glycan array binding signal (z-score),[24],-0.197
same,glycan array binding signal (z-score),[25],-0.045
same,glycan array binding signal (z-score),[26],7.65
same,glycan array binding signal (z-score),[27],7.6
same,glycan array binding signal (z-score),[28],-0.119
same,glycan array binding signal (z-score),[29],3.55
same,glycan array binding signal (z-score),[30],4.99
same,glycan array binding signal (z-score),[31],9.54
same,glycan array binding signal (z-score),[32],-0.116
same,glycan array binding signal (z-score),Neu5Ac(a2-6)GalNAc,-0.234
